High-throughput results (PubChem)
A selection: hits, their analogues and other compounds. The true share with any hit is near 3%.
PMP22 txn prim – PMP22 gene transcription modulation; S16 Pmp22-F2sN Schwann cells, FLuc/NLuc coincidence luminescence, 24 h; Potency, µM (doses to about 57.5 µM), actives largely listed as inhibitors; 43,000 compounds, 2% hits; AID 1508649; active means clear falling dose curves in both reporters; inconclusive means both reporters move, but less clearly or upward; inactive means either reporter flat; the % is the NLuc reporter signal
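S16 Schwann cells carrying FLuc/NLuc coincidence reporter in the Pmp22 3' UTR treated with compound 24 h at 37C; FLuc then NLuc luminescence read sequentially by dual-luciferase reagents.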
p53null 39C tox – p53 null cell cytotoxicity, nonpermissive temperature. H1299 p53-null (neo) cells, 39C, ATPlite viability, 24 h. Potency, µM (doses to about 46.1 µM), usual class: cytotoxic. 55,000 compounds, 0.97% hits; further: nearly all actives have a fitted effect of over 50% in size
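Luminescent ATP signal reported cell survival after H1299 lines (neo, p53 null; or p53 A138V) received up to 46 uM compound and 24 hr incubation at 39C.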
p53null 32C kill – kills p53 null cells at the permissive temperature; H1299-neo p53 null cells, ATP luminescence, 24 h, 32C; Potency, µM (doses to about 46.1 µM), actives largely listed as cytotoxic; 55,000 compounds, 0.62% hits; further: nearly all actives have a fitted effect of over 55% in size
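Cells lacking p53 (H1299-neo) are plated at 600 per well and allowed to settle overnight at 37C. Test compounds (up to 46 uM) are added and held 24 hours at 32C, then ATP is quantified by luminescence.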
S16 viability – S16 Schwann cell cytotoxicity; 43,000 compounds, 0.48% hits; Potency, µM (doses to about 57.5 µM), actives largely listed as cytotoxic; S16 Pmp22-F2sN Schwann cells viability, CellTiter-Glo, 24 h; AID 1508642; further: nearly all actives have a fitted effect of over 65% in size
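Viability was measured by CellTiter-Glo luminescence (15 min, room temperature). This followed 24 h at 37 °C of compound exposure (23 nL pin transfer) in S16 Pmp22-F2sN Schwann cells, 500-1,000 per well.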
SKOV3 invasion – inhibitors of ovarian cancer cell adhesion and invasion in omental model; 46,000 compounds, 0.1% hits; SKOV3ip1-GFP adhesion/invasion on 3D omental model, fluorescence; Potency, µM (top dose mostly 45.8 µM), most hits filed as inhibitors; further: nearly all actives have a fitted effect of over 65% in size
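A 3D layer of primary human omental fibroblasts, mesothelial cells, fibronectin and collagen I, grown 48 hr, received SKOV3ip1-GFP cells in serum-free medium plus compounds at 0.36-46 umol/L. After 2 hr RT and 16 hr 37 C, fixed adherent GFP cells were counted; normalized to DMSO and tomatine.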
pS6 MEF inh – mTORC1 pathway inhibition measured by phospho-rpS6; Tsc2-/- p53-/- MEF, phospho-rpS6 immunofluorescence/PI, 24 h; Potency, µM (titrated, usually from 38.3 µM), actives largely listed as inhibitors; 44,000 compounds, 0.78% hits; further: nearly all actives have a fitted effect of over 50% in size
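Immunofluorescence of rpS6 phosphorylation in Tsc2-/-, p53-/- MEFs after 24 h compound exposure, normalized to propidium iodide signal. Activity is expressed as % positive cells, thresholded with 7.5 nM rapamycin.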
Hits are given with their value; – = inactive; ? = inconclusive; · = no result given; [ ] = remark or other dose. Unless noted, the call rests on the fitted dose curve; in most records, active means well fitted curve in the direction sought with a large enough effect; inconclusive means small, poorly fitted or top-dose-only effect, or another doubt; inactive means no such curve, though single readings can be large; an effect the other way counts as inactive or inconclusive.

SMILES	PMP22 txn prim	p53null 39C tox	p53null 32C kill	S16 viability	SKOV3 invasion	pS6 MEF inh
CCCN(C(=O)c1cc2c(s1)-c1ccccc1SC2)c1ccccc1F	?	20µM	–	–	–	–
CCOc1ccc(NC(=O)NCCN2CCN(c3cc(Cl)ccc3C)CC2)cc1	?	–	–	–	–	–
O=c1cc(-c2cccc3c2Sc2ccccc2S3)oc(N2CCOCC2)c1	·	·	·	·	–	·
COc1ccc(CNCCC(c2ccc3c(c2)OCO3)c2ccccc2OC)cc1 (stereo unspecified)	?	13µM	–	?	?	?
C[C@]12CC[C@@H]3c4ccc(O)cc4CC[C@H]3[C@H]1CC[C@H]2O	·	·	·	·	–	·
Cc1ccc(Cl)cc1Nc1nn2c(=O)c3ccc(C(=O)NC(C)c4ccccc4)cc3nc2s1 (stereo unspecified)	7.6µM	–	–	?	–	–
O=c1[nH]c(=O)n([C@H]2C[C@@H](O)[C@@H](CO)O2)cc1I	·	·	·	·	–	·
Cc1ccc(S(=O)(=O)c2nc(-c3ccc(F)cc3)oc2SCC(N)=O)cc1	·	–	–	·	·	·
CCOc1ccc(S(=O)(=O)NCC(c2cccs2)S(=O)(=O)c2ccc(C)cc2)cc1 (stereo unspecified)	?	–	–	?	?	?
COc1ccc(NC(=O)c2nnn(CC(=O)Nc3ccc(C)c(C)c3)c2N)cc1OC	–	–	–	–	–	–
O=C(Nc1cccc(-c2nc3ncccc3o2)c1)c1ccc(-c2cccc(Cl)c2Cl)o1	·	10µM	12.6µM	·	?	?
CCCN(CCC)CCNC(=O)C1CCN(c2nc3ccc(CC)cc3s2)CC1	?	?	?	?	?	16.5µM
COCCCNC(=O)c1c(C)nn(-c2ccc(F)cc2)c1-n1cccc1	–	–	–	–	–	–
O=c1ccn([C@@H]2O[C@H](CO)[C@H](O)[C@@H]2F)c(=O)[nH]1	·	·	·	·	–	·
COc1ccc2oc(=Nc3ccccc3)c(-c3nc4ccccc4[nH]3)cc2c1	·	·	11.2µM	·	·	·
COc1cccc(C(=O)Nc2nc3c(s2)CCCC3)c1	?	5.01µM	12.6µM	–	–	–
COc1ccc(-c2cc(C(=O)Oc3ccc(Br)cc3)c3ccccc3n2)cc1	–	13µM	?	–	–	–
Cc1cc(OCC(=O)Nc2c(C(=O)c3ccccc3)oc3ccccc23)cc(C)c1Cl	–	–	–	–	–	–
CC(=O)c1ccc(NS(=O)(=O)c2ccc(-c3cnc(C4CC4)o3)cc2)cc1	–	–	?	–	–	–
O=C(Nc1noc2ccccc12)c1ccc(F)cc1	–	?	12.6µM	–	–	–
COc1ccc(-c2nc(SCC(=O)Nc3cccc(C(C)=O)c3)n[nH]2)cc1	–	25µM	?	–	–	–
COc1ccc(C(=O)c2oc3ccccc3c2NC(=O)c2ccc(F)cc2)cc1	–	–	–	–	–	–
CCc1ccc2nc(N3CCC(C(=O)NCCC(C)C)CC3)sc2c1	?	6.31µM	?	–	–	–
COc1ccc2c(c1)CCc1c(C(=O)Nc3cnn(Cc4ccc(Cl)cc4Cl)c3)noc1-2	–	–	–	–	–	–
CCN1CCN(c2cc(C)c3cc(NC(=O)/C=C/c4ccc(OCCC(C)C)cc4)ccc3n2)CC1	?	?	–	?	–	4.1µM
SMILES	PMP22 txn prim	p53null 39C tox	p53null 32C kill	S16 viability	SKOV3 invasion	pS6 MEF inh
COc1cc(C(=O)NC(c2ccccc2Cl)c2cc(Cl)c3cccnc3c2O)cc(OC)c1OC (stereo unspecified)	4.4µM	–	?	?	–	–
O=C(NCc1cccc(F)c1)c1ccc(NC(=O)c2nsc3ccccc23)cc1	–	10µM	?	?	–	–
O=C(Nc1ccc(OC(F)(F)F)cc1)c1sccc1NCc1ccnc2ccccc12	·	·	·	·	–	·
Cc1ccc(C)c(N2CCN(CCCNC(=O)C3COc4ccccc4C3)CC2)c1 (stereo unspecified)	?	–	–	?	–	11.7µM
COc1ccccc1Nc1nn2c(=O)c3ccc(C(=O)NC(C)c4ccccc4)cc3nc2s1 (stereo unspecified)	–	–	–	–	–	–
CCc1ccc(C(=O)CC2(O)C(=O)N(CCc3ccccc3)c3ccc(Cl)cc32)cc1 (stereo unspecified)	?	?	–	20µM	?	?
O=C(NCCCNc1nc(Nc2cccc(NC(=O)N3CCCC3)c2)ncc1I)c1cccs1	·	·	·	·	–	·
Cc1nn2c(=O)cc(COC(=O)c3ccc(NC(=O)c4cccs4)cc3)nc2s1	?	–	–	–	–	–
COc1ccc(C(=O)Nc2cc(C(C)C)c(O)c(S(=O)(=O)c3ccc(Cl)cc3)c2C)cc1	–	–	–	–	–	–
COc1ccc(C(=O)Nc2cc(-c3nc4ccccc4s3)ccc2OC)cc1	?	–	–	?	?	16µM
O=C(Nc1nc2ccc(F)cc2s1)c1nc(S(=O)(=O)Cc2ccccc2)ncc1Cl	6.2µM	?	–	6.3µM	?	–
CC(=O)c1cccc(NS(=O)(=O)c2ccc3[nH]c4c(c3c2)CCCCC4)c1	?	?	–	?	–	?
Cc1ccc(CCNC(=O)c2c(C)oc3ncn(CC(C)C)c(=O)c23)cc1	?	–	–	–	–	–
